# HT1080 IDH1KD tx – HT-1080 IDH1 knockdown cell toxicity (counter line). Potency, µM (titrated, usually from 46.1 µM), for inactives: top-dose activity, negative = toxicity, actives largely listed as cytotoxic. HT-1080 IDH1 knockdown viability, ATP luminescence, 48 h. AID 686971. actives 2% (n = 360,000);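 note: 0% = DMSO wells and -100% = cell-free medium wells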
#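 CellTiter-Glo luminescence after 48 h compound exposure at 37 degrees C of IDH1-knockdown HT-1080 cells in 5% FBS RPMI. %Activity scaled between DMSO wells and cell-free media wells, with curves fitted and assigned curve classes.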
# TDP1 cell noCPT – qHTS for Inhibitors of human tyrosyl-DNA phosphodiesterase 1 (TDP1): qHTS in cells in absence of CPT; DT40 Tdp1-/- hTDP1 cells, no CPT, ATP luminescence, 48 h; Potency, µM (top dose mostly 46.2 µM), for the others: at the highest dose activity change, negative = growth inhibition, actives largely listed as inhibitors; AID 686978, 2013; actives 15% (n = 420,000); note: % is set by controls: 0 for no effect and ±100 for the full control effect; nearly all actives have a fitted effect of over 55% in size
#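 Chicken DT40 Tdp1-/- cells complemented with human TDP1, screened without camptothecin (DMSO vehicle only), 400 cells/well. Compounds pin-transferred, cells incubated at 37 °C for at least 48 hr. Growth read as ATP-dependent luminescence (CellTiter-Glo, 30 min at RT).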
# DT40 TDP1 CPT – growth inhibition of DT40 Tdp1-/-;hTDP1 cells with camptothecin (screen for TDP1 inhibitors); actives 12% (n = 420,000); Potency, µM (series often up to 46.2 µM), for the others: at the highest dose activity change, negative = growth inhibition, most hits filed as inhibitors; AID 686979; chicken DT40 Tdp1-/-;hTDP1 cells + 20 nM CPT, ATP luminescence, 48 h; note: % is set by controls: 0 for no effect and ±100 for the full control effect; nearly all actives have a fitted effect of over 55% in size
#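 Chicken DT40 Tdp1-/- cells complemented with human TDP1, 400 cells/well, exposed to compounds plus 20 nM camptothecin for at least 48 h at 37 C; viability read as ATP content by CellTiter-Glo luminescence.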
# HT1080-NT tox – kills 2HG-producing HT-1080-NT fibrosarcoma cells; HT-1080-NT fibrosarcoma viability, CellTiter-Glo ATP luminescence, 48 h; Potency, µM (highest dose often 46.1 µM), for inactives: at the top dose activity, negative = less viability, usual class: cytotoxic; actives 1.6% (n = 360,000);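 note: NT is the 2HG producing partner of a matched IDH1 knockdown line; 0% = DMSO-treated cells and -100% = media-only wells without cells; nearly all actives have a fitted effect of over 55% in size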
#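 A 48-hour cytotoxicity screen used HT-1080-NT cells plated 2 hours before compound delivery. ATP-based CellTiter-Glo luminescence measured viability, normalized to DMSO and no-cell controls.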
# TGFb SMAD3 inh – blocks TGF-b signaling; Potency, µM (highest dose often 46.1 µM), for inactives: top-dose activity, negative = inhibition, usual class: inhibitors; actives 1.2% (n = 410,000); HepG2 CAGA-GFP TGF-b/SMAD3 reporter, GFP fluorescence, 18 h; TGF-beta stimulated, 500 pg/mL final; AID 588855; note: % is set by controls: 0 for no effect and ±100 for the full control effect; nearly all actives have a fitted effect of over 65% in size
#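 Smad-responsive CAGA-GFP expression was quantified in HEPG2 cells exposed to compounds and 500 pg/mL final TGF-beta for 18 h at 37 degrees C; unstimulated wells defined full inhibition.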
# HepG2 viability – counter-screen for TGF-b inhibitors: cytotoxicity in HepG2 cells. HepG2 CAGA-GFP viability, ATP luminescence, 18 h. Potency, µM (series often up to 46.1 µM), without a hit: top-dose activity change, negative = cytotoxicity, hits mostly cytotoxic. actives 0.76% (n = 410,000)
#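 CellTiter-Glo luminescence gave cytotoxicity after 18 hours at 37 degrees C. The cells were HepG2 CAGA-GFP in 1% FBS DMEM, stimulated with 500 pg/mL TGF-beta after compound addition. %Activity was normalised to no-cell wells (complete cell-killing) and DMSO (no toxicity), and curves were fitted and classified.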
# Starred values were filed as active, the others as inactive; u = inconclusive; x = no result given. A selection: hits, their analogues and other compounds. The true share with any hit is near 17%. Calls come from the whole dose curve; as a rule, active = well fitted curve in the direction sought with a large enough effect; inconclusive = small, poorly fitted or top-dose-only effect, or another doubt; inactive = no such curve, though single readings can be large; an effect the other way counts as inactive or inconclusive. Potency is the fitted concentration of half-maximal effect.
SMILES,HT1080 IDH1KD tx,TDP1 cell noCPT,DT40 TDP1 CPT,HT1080-NT tox,TGFb SMAD3 inh,HepG2 viability
Cc1cccc(C)c1NC(=O)C(C1CC1)n1c(-c2ccc(-c3ccccc3)cc2)nc2ccccc21 (centres undefined),-15%,u,u,-12%,x,x
CCOc1ccc(C(Nc2cccnc2)c2cc(Cl)c3cccnc3c2O)cc1 (centres undefined),15µM*,15µM*,u,-26%,u,-35%
O=C(OCCOc1ccc(F)cc1)c1ccc(S(=O)(=O)N2CCCC2)cc1,2%,2.3µM*,-9%,-6%,-10%,-18%
OCc1cn(-c2ccccc2)nc1-c1ccc(-c2nn(-c3ccccc3)cc2CO)cc1,-19%,10µM*,u,-17%,-1%,-45%
CCN(Cc1ccccc1)C(=O)CN1C(=O)COc2ccc(S(=O)(=O)N3CCCCCC3)cc21,-13%,23µM*,21µM*,-19%,u,-6%
CC1=Nc2cc(C(=O)NCCCOC(C)C)ccc2Sc2ccc(C)cc21,1µM*,4.6µM*,5.2µM*,0.73µM*,u,1%
COC(=O)c1ccc(NC(=O)C(=O)NCC(c2cccnc2)N2CCN(c3ccccc3)CC2)cc1 (centres undefined),x,-19%,-20%,x,-11%,-6%
O=C(/C=C/Nc1ccccc1)c1ccc(Cl)cc1Cl,2%,u,-22%,9%,u,-63%
CN1C(=O)[C@@](O)(c2cn(C)c3ccccc23)c2cc(Br)ccc21,-19%,u,u,-30%,x,x
CCc1ccc(NC(=O)N(C2CCCCC2)C(C)c2cccnc2)cc1 (centres undefined),6%,u,-10%,18%,3%,13%
O=C(CSc1nc2c(c(=O)n1-c1ccccc1)SCC2)N1CCN(c2ccccc2)CC1,0%,u,18µM*,-1%,-5%,-18%
CN(C)c1ccc(/C=C\C=C/c2ccnc3ccccc23)cc1,x,0.1µM*,0.079µM*,x,8.9µM*,-32%
O=C(CSc1ncc2c(n1)-c1cc(Cl)ccc1N(Cc1ccccc1)S2(=O)=O)Nc1ccc(F)cc1F,x,u,18µM*,x,1%,-4%
NNC(=O)c1sccc1OCc1ccc(F)cc1,2%,u,7%,3%,-2%,-1%
Cc1ccc2c(c1)c1c(n2CC(O)CN2CCCCC2C)CCCC1 (centres undefined),u,u,u,18µM*,0%,-20%
COc1ccc(-c2noc(N3CCC(C(=O)N4CCN(c5cccc(OC)c5)CC4)CC3)n2)cc1,x,3.3µM*,6.5µM*,x,-2%,1%
Cc1onc(-c2c(Cl)cccc2Cl)c1C(=O)NCCc1ccc(S(N)(=O)=O)cc1,-6%,0%,-12%,-3%,-6%,-12%
COCCCNC(=O)c1cc(-c2cccnc2)nc2ccccc12,1%,-7%,-8%,5%,u,9%
Cc1cc(Cl)ccc1-c1nc(NCc2ccccc2)nc2ccsc12,u,u,u,u,-16%,-13%
COc1ccc(CCN(C)C(=O)c2cc(S(=O)(=O)N3CCCCCC3)ccc2OC)cc1OC,-13%,u,u,0%,-21%,-2%
Nc1ncnc2c1nc(Sc1ccc(Cl)cc1)n2[C@H]1OC2COP(=O)(O)O[C@H]2[C@@H]1O (some centres undefined),0%,-10%,-21%,-11%,x,x
Cc1ccc(CSc2nc3cc(C(=O)NC4CCCC4)ccc3c(=O)n2Cc2ccccc2)cc1,x,u,u,x,3%,-5%
Cn1c(=O)n(Cc2ccc(Cl)cc2)c(=O)c2c1nc1n2CCN1Cc1ccco1,1%,15µM*,u,-10%,0%,-30%
COc1cccc(N(C(=O)Cc2cccs2)C(C(=O)NC2CCCC2)c2ccncc2)c1 (centres undefined),4%,-16%,-30%,4%,5%,-9%
O=C(Nc1ccc2[nH]c3c(c2c1)CCCC3)c1ccco1,-21%,21µM*,u,-16%,10%,-30%
SMILES,HT1080 IDH1KD tx,TDP1 cell noCPT,DT40 TDP1 CPT,HT1080-NT tox,TGFb SMAD3 inh,HepG2 viability
O=C1NC2(CCCCCC2)C(=O)N1Cc1ccccc1Cl,-6%,-14%,-3%,-2%,-13%,-4%
COc1ccccc1/C=C1\SC(=S)N(CCC(=O)Nc2cc(C)on2)C1=O,16%,u,-19%,-1%,12%,2%
CCOc1ccc(CN2CCN(S(=O)(=O)c3ccc(NC(C)=O)cc3)CC2)cc1,-30%,15µM*,u,-11%,-27%,-15%
c1ccc(CCCNCCCn2cnc3c(OCc4ccccc4)ncnc32)cc1,u,12µM*,10µM*,-23%,u,-100%
O=C(Nc1cccc(F)c1)C1CCN(S(=O)(=O)c2cccc3nonc23)CC1,-3%,u,u,-1%,-3%,-13%
CCc1nc(N2CCN(C(C)=O)CC2)c2c3c(sc2n1)CC(C(C)(C)C)CC3 (centres undefined),0%,12µM*,u,-2%,4%,-12%
CCCN1CNc2c(c(=O)[nH]c(=S)n2CCc2ccc(OC)cc2OC)C1,8%,13µM*,u,0%,x,x
COc1ccc(S(=O)(=O)NCc2ccc(C(=O)NCCCN3CC(C)CC(C)C3)cc2)cc1 (centres undefined),-16%,u,u,0%,4%,-3%
Cc1ccc([C@H]2C[C@H](n3cc(COC(=O)c4ccccc4)nn3)[C@@H](O)CN2Cc2cccs2)cc1,-8%,u,-28%,-16%,-2%,-32%
